Experiment [1] has as its target T1, Mitogen-activated protein kinase 12 (Homo sapiens) (UniProt P53778).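 Note: values are averaged p38gamma kinase inhibition readings, compounds tested at 1 µM.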
T1 sequence (whole entry): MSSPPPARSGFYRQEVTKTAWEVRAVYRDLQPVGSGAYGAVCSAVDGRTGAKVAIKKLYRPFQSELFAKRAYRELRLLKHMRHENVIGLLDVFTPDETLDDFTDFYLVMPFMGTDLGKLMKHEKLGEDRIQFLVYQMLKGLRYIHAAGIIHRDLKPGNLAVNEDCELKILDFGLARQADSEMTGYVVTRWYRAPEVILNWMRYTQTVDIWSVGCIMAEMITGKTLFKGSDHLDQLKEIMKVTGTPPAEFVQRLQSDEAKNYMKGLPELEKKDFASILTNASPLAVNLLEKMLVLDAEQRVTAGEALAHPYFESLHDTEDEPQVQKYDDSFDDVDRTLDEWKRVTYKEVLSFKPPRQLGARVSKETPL
The conditions noted are these: at 1 µM.

The target in experiment [2] is SRSF protein kinase 1 (Homo sapiens) (UniProt Q96SB4). The note with it: at 0.1 µM.
SRSF protein kinase 1 (Homo sapiens), sequence (Q96SB4 whole entry): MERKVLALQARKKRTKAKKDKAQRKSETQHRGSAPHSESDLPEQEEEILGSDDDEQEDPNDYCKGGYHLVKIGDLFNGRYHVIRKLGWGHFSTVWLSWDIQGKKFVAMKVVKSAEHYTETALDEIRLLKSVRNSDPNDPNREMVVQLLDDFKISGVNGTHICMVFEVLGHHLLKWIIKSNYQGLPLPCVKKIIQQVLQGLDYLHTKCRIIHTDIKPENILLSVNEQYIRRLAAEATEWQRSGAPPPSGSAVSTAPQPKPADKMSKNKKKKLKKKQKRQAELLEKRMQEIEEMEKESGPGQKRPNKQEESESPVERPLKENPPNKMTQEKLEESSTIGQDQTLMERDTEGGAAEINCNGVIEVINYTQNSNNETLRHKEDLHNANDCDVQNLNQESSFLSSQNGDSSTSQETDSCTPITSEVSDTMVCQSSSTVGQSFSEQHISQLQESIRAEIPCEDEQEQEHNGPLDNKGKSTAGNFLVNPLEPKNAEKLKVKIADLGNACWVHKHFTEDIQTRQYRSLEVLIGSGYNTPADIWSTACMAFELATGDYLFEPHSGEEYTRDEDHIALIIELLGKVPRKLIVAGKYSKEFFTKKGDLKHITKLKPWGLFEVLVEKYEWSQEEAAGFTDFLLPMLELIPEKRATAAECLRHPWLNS
Experiment [3] has the same target. The conditions noted are these: at 1 µM.
Experiment [4] addresses Phosphatidylinositol 4,5-bisphosphate 3-kinase catalytic subunit alpha isoform (Homo sapiens) (UniProt P42336). The conditions noted are these: at 0.1 µM.
Experiment [5] has the same target. The conditions noted are these: at 1 µM.
Experiment [6] deals with T2, Phosphatidylinositol 4,5-bisphosphate 3-kinase catalytic subunit delta isoform (Homo sapiens) (UniProt O00329).
T2 sequence (whole entry): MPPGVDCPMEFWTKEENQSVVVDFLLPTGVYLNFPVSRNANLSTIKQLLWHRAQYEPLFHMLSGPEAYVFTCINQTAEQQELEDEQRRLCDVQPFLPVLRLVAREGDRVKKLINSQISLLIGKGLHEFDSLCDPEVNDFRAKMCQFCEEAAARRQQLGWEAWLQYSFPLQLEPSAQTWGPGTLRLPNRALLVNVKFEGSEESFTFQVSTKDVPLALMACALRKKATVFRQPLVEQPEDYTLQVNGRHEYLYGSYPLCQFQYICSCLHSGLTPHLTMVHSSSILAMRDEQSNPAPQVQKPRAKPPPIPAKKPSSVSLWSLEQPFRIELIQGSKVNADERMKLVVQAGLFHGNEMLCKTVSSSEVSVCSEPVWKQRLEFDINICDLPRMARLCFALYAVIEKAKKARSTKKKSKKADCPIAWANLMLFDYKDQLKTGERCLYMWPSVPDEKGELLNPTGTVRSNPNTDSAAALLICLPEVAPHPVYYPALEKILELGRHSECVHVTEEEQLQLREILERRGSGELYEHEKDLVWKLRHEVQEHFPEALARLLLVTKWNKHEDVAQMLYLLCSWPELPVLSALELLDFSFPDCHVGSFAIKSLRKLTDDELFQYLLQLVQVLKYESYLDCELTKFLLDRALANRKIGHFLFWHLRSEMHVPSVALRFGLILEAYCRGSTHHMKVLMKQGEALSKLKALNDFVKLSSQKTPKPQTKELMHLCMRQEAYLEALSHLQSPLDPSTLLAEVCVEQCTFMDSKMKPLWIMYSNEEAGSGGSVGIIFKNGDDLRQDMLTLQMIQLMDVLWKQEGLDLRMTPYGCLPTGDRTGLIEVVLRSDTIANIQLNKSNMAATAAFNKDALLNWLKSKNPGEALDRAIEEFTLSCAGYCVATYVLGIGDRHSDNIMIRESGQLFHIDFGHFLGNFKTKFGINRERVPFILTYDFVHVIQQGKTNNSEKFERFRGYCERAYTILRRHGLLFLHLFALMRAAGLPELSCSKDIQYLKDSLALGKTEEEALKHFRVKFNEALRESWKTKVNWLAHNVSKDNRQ
The conditions noted are these: at 0.1 µM.

Experiment [7] concerns the target T2, Phosphatidylinositol 4,5-bisphosphate 3-kinase catalytic subunit delta isoform (Homo sapiens). The conditions noted are these: at 1 µM.
The target of experiment [8] is Phosphatidylinositol 4-kinase beta (Homo sapiens) (UniProt Q9UBF8). The note with it: at 0.1 µM.
Phosphatidylinositol 4-kinase beta (Homo sapiens), sequence (Q9UBF8 2-816 limits assumed): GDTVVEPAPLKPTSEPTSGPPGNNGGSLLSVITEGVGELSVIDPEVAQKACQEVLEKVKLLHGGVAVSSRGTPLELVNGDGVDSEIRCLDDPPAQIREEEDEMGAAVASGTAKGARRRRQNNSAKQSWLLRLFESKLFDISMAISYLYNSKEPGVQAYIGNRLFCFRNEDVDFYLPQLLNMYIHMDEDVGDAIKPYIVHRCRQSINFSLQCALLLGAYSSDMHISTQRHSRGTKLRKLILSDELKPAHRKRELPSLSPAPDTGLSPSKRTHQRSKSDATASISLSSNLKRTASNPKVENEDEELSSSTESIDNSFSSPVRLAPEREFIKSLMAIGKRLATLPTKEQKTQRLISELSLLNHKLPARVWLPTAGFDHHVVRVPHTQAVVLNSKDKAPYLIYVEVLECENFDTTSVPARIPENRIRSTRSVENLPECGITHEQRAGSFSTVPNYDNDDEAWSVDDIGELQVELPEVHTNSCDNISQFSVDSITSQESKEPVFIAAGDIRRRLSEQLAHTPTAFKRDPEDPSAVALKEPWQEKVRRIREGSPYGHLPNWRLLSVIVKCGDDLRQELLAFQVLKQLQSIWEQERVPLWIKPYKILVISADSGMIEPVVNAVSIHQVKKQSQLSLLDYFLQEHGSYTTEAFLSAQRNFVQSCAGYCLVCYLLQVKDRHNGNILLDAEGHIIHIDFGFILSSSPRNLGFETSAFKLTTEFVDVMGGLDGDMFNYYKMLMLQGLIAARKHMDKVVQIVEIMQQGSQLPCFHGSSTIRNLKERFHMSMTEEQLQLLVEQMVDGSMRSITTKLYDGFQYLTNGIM
For experiment [9] the target is unchanged. The conditions noted are these: at 1 µM.
For experiment [10], the target named is Sphingosine kinase 1 (Homo sapiens) (UniProt Q9NYA1). The note with it: at 0.1 µM.
Sphingosine kinase 1 (Homo sapiens), sequence (Q9NYA1 whole entry): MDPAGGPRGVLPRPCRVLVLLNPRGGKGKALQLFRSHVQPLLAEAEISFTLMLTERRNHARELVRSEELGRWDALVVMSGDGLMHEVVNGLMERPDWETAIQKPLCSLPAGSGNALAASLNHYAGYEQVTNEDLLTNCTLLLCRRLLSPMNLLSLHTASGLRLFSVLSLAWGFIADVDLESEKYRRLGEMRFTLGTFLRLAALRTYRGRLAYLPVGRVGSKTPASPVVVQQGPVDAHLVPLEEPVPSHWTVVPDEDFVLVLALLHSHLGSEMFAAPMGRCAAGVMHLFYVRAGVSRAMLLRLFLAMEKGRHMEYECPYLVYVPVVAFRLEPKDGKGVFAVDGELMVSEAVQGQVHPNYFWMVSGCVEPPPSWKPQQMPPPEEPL
The target is the same in experiment [11]. The conditions noted are these: at 1 µM.
For experiment [12], the target named is T3, Sphingosine kinase 2 (Homo sapiens) (UniProt Q9NRA0).
T3 sequence (whole entry): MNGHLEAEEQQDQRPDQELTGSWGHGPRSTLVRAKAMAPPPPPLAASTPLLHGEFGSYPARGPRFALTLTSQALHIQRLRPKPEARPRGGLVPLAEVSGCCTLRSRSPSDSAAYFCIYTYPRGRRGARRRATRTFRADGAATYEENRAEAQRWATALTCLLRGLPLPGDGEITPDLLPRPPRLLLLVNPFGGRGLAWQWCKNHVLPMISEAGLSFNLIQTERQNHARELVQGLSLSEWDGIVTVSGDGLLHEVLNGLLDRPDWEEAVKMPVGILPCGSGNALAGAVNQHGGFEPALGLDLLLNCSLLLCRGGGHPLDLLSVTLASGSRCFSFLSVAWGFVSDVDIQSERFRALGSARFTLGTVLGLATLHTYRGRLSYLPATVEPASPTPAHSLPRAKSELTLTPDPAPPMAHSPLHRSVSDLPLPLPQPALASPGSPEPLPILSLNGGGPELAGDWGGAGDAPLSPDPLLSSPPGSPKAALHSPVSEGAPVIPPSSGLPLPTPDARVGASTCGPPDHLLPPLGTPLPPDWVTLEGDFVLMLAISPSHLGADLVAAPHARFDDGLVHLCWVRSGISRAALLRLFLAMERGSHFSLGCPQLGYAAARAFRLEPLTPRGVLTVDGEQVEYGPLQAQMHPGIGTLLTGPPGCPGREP
The conditions noted are these: at 0.1 µM.

The target of experiment [13] is T3, Sphingosine kinase 2 (Homo sapiens). The note with it: at 1 µM.
Experiment [14] has as its target Casein kinase II subunit alpha (Homo sapiens) (UniProt P68400). The note with it: at 0.1 µM.
For experiment [15] the target is unchanged. The conditions noted are these: at 1 µM.
Experiment [16] concerns the target T4, Inhibitor of nuclear factor kappa-B kinase subunit alpha (Homo sapiens) (UniProt O15111).
T4 sequence (whole entry): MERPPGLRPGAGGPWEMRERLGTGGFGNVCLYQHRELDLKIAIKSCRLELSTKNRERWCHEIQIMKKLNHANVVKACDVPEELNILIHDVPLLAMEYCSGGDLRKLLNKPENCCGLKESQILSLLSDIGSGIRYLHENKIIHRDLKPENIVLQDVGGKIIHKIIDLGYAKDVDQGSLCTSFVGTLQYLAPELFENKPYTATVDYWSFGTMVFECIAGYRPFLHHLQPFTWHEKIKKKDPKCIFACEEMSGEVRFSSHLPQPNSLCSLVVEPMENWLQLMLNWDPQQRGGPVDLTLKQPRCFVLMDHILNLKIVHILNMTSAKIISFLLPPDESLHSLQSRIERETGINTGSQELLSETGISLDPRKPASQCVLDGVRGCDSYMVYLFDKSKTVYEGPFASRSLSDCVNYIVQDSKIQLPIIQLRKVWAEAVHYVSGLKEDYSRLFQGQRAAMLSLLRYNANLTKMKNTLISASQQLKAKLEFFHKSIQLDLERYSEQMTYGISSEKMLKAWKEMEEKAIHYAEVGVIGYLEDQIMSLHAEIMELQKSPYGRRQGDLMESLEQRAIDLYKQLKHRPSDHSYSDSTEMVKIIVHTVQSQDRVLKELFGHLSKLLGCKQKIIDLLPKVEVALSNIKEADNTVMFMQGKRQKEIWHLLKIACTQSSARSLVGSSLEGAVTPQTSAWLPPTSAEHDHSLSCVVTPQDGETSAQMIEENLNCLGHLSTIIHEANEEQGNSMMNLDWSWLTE
The conditions noted are these: at 0.1 µM.

The target in experiment [17] is T4, Inhibitor of nuclear factor kappa-B kinase subunit alpha (Homo sapiens). The conditions noted are these: at 1 µM.
Experiment [18] has as its target T5, Inhibitor of nuclear factor kappa-B kinase subunit beta (Homo sapiens) (UniProt O14920).
T5 sequence (whole entry): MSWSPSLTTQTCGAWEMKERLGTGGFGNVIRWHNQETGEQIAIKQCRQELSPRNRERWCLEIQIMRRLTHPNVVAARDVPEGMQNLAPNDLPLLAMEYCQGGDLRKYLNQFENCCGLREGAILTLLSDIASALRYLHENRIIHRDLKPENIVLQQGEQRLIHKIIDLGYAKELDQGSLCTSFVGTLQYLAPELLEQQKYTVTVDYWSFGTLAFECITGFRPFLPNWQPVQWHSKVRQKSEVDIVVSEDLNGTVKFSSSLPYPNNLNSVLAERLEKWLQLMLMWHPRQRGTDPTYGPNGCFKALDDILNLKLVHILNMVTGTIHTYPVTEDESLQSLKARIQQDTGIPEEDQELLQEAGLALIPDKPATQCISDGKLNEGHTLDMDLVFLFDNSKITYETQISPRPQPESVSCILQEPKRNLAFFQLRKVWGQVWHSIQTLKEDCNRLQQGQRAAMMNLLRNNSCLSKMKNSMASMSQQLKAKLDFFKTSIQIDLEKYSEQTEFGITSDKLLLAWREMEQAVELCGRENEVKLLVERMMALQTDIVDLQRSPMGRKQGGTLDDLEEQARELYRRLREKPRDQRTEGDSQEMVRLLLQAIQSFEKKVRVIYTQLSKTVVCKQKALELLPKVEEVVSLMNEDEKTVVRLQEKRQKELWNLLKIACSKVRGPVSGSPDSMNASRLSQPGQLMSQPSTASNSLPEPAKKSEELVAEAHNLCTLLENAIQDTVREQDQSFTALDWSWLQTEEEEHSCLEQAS
The conditions noted are these: at 0.1 µM.

The target of experiment [19] is T5, Inhibitor of nuclear factor kappa-B kinase subunit beta (Homo sapiens). The conditions noted are these: at 1 µM.
Experiment [20] concerns the target T6, Inhibitor of nuclear factor kappa-B kinase subunit epsilon (Homo sapiens) (UniProt Q14164).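 Note: mean inhibition of IKKε reported, from the GSK PKIS dataset.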
T6 sequence (whole entry): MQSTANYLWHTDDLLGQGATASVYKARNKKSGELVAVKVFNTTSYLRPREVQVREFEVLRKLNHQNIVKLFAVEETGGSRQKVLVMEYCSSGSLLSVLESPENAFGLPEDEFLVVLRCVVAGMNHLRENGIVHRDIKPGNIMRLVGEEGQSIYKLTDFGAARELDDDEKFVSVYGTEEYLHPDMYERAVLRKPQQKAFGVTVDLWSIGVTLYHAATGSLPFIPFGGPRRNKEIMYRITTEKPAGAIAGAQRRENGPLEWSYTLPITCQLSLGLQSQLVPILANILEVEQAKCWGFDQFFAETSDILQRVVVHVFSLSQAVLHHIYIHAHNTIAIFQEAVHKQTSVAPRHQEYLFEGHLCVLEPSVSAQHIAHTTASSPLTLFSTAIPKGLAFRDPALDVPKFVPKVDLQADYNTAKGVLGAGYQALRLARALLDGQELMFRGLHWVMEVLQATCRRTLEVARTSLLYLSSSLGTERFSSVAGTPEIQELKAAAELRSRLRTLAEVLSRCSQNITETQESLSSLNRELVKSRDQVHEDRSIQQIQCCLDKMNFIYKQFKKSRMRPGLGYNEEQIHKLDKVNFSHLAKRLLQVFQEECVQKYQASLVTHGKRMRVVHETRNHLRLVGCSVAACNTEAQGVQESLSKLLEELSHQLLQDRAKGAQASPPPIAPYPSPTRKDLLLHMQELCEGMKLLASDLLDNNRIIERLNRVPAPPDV
The note with it: at 0.1 µM.

Casein kinase II subunit alpha (Homo sapiens), sequence (P68400 whole entry, looked up): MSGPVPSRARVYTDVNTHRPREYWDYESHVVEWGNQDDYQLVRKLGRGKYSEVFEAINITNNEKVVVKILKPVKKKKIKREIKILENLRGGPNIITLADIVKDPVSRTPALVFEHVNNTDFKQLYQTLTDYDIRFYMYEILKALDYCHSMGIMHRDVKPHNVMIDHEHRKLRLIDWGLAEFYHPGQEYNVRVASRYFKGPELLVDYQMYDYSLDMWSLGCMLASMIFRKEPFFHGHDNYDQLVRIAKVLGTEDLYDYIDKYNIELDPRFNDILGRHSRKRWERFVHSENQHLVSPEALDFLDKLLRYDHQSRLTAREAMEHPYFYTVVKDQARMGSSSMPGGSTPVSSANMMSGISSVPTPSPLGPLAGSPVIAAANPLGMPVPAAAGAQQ
Phosphatidylinositol 4,5-bisphosphate 3-kinase catalytic subunit alpha isoform (Homo sapiens), sequence (P42336 whole entry, canonical isoform): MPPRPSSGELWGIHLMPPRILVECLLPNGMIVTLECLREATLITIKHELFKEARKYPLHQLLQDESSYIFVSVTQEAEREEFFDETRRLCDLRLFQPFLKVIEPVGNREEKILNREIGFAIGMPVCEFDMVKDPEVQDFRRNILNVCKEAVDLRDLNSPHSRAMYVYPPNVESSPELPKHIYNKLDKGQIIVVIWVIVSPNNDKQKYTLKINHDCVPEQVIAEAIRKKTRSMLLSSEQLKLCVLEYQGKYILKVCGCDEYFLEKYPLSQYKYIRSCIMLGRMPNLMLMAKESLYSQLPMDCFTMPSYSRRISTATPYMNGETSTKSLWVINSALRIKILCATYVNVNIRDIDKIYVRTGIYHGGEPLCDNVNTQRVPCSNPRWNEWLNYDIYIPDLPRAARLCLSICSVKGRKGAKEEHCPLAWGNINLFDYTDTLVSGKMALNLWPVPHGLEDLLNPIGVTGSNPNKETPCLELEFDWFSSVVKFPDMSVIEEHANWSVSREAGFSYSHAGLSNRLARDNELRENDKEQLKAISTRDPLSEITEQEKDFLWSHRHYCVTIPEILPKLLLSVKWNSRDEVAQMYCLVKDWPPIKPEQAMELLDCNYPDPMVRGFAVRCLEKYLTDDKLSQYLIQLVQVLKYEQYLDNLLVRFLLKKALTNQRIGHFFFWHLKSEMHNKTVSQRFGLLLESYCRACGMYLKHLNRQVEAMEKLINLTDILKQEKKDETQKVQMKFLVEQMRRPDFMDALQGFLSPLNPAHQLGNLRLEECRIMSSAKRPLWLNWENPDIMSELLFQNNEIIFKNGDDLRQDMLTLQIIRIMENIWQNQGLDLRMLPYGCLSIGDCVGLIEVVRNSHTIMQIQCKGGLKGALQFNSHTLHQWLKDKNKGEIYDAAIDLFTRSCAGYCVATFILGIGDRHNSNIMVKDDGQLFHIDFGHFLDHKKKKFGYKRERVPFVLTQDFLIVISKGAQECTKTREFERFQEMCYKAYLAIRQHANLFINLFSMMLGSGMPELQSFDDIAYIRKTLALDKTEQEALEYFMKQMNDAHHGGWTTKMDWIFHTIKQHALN

Take `Cn1cc(C=C2C(=O)Nc3cccnc32)c2ccccc21`: the inhibition in [1] was 2.65%; in experiment [2], -3.21%; in [3] it was -4.48%; in experiment [4], 2.82%; in experiment [5], 7.17%; in experiment [6] it was 1.38%. For the same molecule, the inhibition in experiment [7] was 3.54%; in [8] it was 0.42%; in [9] it was 4.05%; in experiment [10] it was -3.04%; in experiment [11], 8.29%; in experiment [12], -4.3%. The inhibition is -0.04% in experiment [13]; 1.08% in [14]; 6.39% in experiment [15]; 5.69% in experiment [16]; -0.33% in experiment [17]; 2.27% in [18]. In addition, the inhibition in experiment [19] is 1.05%; in experiment [20] it was 3.13%.
On to `CN1CCC(C(=O)Nc2n[nH]c3nnc(-c4ccccc4)cc23)CC1`, for which the inhibition is 3.34% in experiment [1]; -2.38% in experiment [2]; -0.73% in experiment [3]; 4.88% in experiment [4]; 4.26% in [5]; 1.61% in experiment [6]. For the same molecule, the inhibition in experiment [7] was 1.12%; in experiment [10] it was 1.63%; in [11], -3.46%; in [12], -0.94%; in experiment [13], -2.16%; in experiment [14], 6.73%. Moreover, the inhibition was found to be 12.2% in experiment [15]; 6.86% in [16]; 1.13% in [17]; 11.4% in experiment [18]; 12.4% in [19]; 7.37% in experiment [20].
Turning to `COc1cc(C)c(NC(=O)CN(C)C)cc1Nc1nc(Nc2cccc(F)c2C(N)=O)c2cc[nH]c2n1`, the inhibition in [1] was 1.38%; in experiment [2], -2.61%; in [3], -3.29%; in [4] it was 0.75%; in experiment [5] it was 0.03%; in [6] it was 0.12%. Further, the inhibition in experiment [7] is 2.2%; in experiment [8] it was 5.07%; in experiment [9], 1.45%; in [11] it was -1.23%; in experiment [12], -0.13%; in [13], -0.4%. In addition, the inhibition in [14] is 7.08%; in experiment [15], 35.5%; in experiment [16], 0.92%; in experiment [17], -6.41%; in experiment [18], 0.16%; in [19], -5.7%. In addition, the inhibition in experiment [20] was determined as 1.27%.
In the case of `NC(=O)c1cccc(Nc2nccc(Nc3cccc4[nH]ncc34)n2)c1`, the inhibition in experiment [1] was 1.3%; in [2], 1.99%; in experiment [3] it was 2.55%; in [4] it was -1.08%; in [5], 6.41%; in experiment [6], 1.39%. The inhibition in [7] was 10.7%; in [8], 4.75%; in experiment [9] it was 10.2%; in experiment [10], -1.36%; in experiment [11] it was -1.98%; in [12], -0.9%. The inhibition is 0.58% in experiment [13]; -0.25% in [14]; 3.56% in experiment [15]; 7.29% in [16]; 41% in [17]; -0.17% in experiment [18]. Further, the results for the inhibition in experiment [19] and in experiment [20] were 17.4% and -3.38%, respectively.

As usually defined, the inhibition is the drop in the measured response relative to a control, in per cent.

The values above are taken from ChEMBL document CHEMBL1961873, “Compounds: GSK PKIS; Assays: Nanosyn kinase panel” (2012).
